Experimental data published in PubChem BioAssay (NCI).
Compounds without any hit were thinned out: in the full panel of roughly 83,000, 20% have a hit.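 Activity criterion: percent growth below 10, measured after cells in 96-well plates were exposed to a single compound concentration for 48 hours.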 Unmarked numbers belong to inactive results. Activity calls are given as the source filed them.

Each compound was assayed on HL-60(TB) leukemia (assay: NCI-60 one-dose screen, 48 h (100 = growth as untreated, 0 = no growth, -100 = all killed)). Conditions: 10 µM unless noted.

| SMILES | growth |
| --- | --- |
| COc1ccc(C(=O)c2cc3c(N)c(C(=O)Nc4ccc(C)cc4)sc3nc2C)cc1 | 7.74% (active) |
| CC1c2ccccc2-c2ccccc2N1C (stereo not given) | 106% |
| COc1cc2c(c(OC)c1OC)C(=O)CC(c1cccc(C(=O)Nc3ccc(Br)cc3)c1)O2 (stereo not given) | 13.8% |
| C=CC(=O)Nc1cc(Nc2nccc(-c3cn(C)c4ccccc34)n2)c(OC)cc1N(C)CCN(C)C | -65.8% (active) |
| O=P(O)(O)OCC1OC(n2cnc3c(NCc4ccccc4)ncnc32)C(O)C1O (stereo not given) | 26.8% |
| NC(=O)c1ccc(-c2c3ccccc3cc3c2ccc2ccccc23)cc1 | 15.6% |
| c1ccc2nc(Cn3c[n+](Cc4ccc5ccccc5n4)c4ccccc43)ccc2c1 | -40.1% (active) |
| N[C@@H]1CCC[C@H]1NCCCCN1C(=O)c2cccc3cc([N+](=O)[O-])cc(c23)C1=O | 30.5% |
| Nc1ccc(Sc2ccc3c4c2cccc4c(=O)n2c4ccccc4nc32)cc1 | 18.2% |
| O=C(Nc1cccnc1)c1ccc2ccc3ccc(C(=O)Nc4cccnc4)nc3c2n1 | 37.1% |
| CCNC(=O)Oc1ccc(/C(=C(\C)c2ccccc2)c2ccc(OCCCN(C)C)cc2)cc1 | 53.2% |
| COc1cccc(-c2nn(C(C)(C)C)cc2-c2ccnc(NCCCNS(=O)(=O)c3ccc(C)cc3)c2)c1 | 105% |
| O=c1c2cc(F)ccc2sc2c(N3CCNCC3)nc3ccccc3c12 | -52% (active) |
| COc1ccc2cnc(N)c(C#Cc3cc(C(=O)Nc4ccc(CN5CCN(C)CC5)c(C(F)(F)F)c4)cnc3C)c2c1 | 95% |
| COc1ccc(/C=C2\N=C(c3ccccc3)N(C(=O)c3ccccc3O)NC2=O)cc1 | -10.5% (active) |
| O=C1NN(C(=O)c2ccc(Cl)cc2)C(c2ccccc2)=N/C1=C\c1cn(-c2ccccc2)nc1-c1ccccc1 | 94.5% |
| O=c1[nH]nc(-c2ccccc2)c2sc(NC(=S)Nc3ccc(Cl)cc3)nc12 | 72.6% |
| COc1ccc(S(=O)(=O)N2CCN(C)CC2)cc1NC(=O)c1[nH]c(C)c2c1CCCCC2=O | 8.16% (active) |
| O=C(/C=C/C12c3ccccc3C(c3ccccc31)C1C(=O)N(c3ccc(Cl)cc3)C(=O)C12)c1ccccn1 (stereo not given) | -19.4% (active) |
| Fc1ccc(C(c2ccc(F)cc2)C(Cl)Cl)cc1 | 85.7% |

| SMILES | growth |
| --- | --- |
| COCCN(C(=O)Cc1cccs1)C(C(=O)NCc1ccc(OC)cc1)c1ccc(C(C)C)cc1 (stereo not given) | 105% |
| Clc1nc(Cl)c2ncn(CC3(Cn4cnc5c(Cl)nc(Cl)nc54)COC3)c2n1 | -75.5% (active) |
| Cc1cc(N2CCCCCC2)nc(N2CCN(CC(=O)Nc3ccc4c(ccn4Cc4ccccc4)c3)CC2)n1 | 23.4% |
| COc1ccc(CCN2C(=O)C(C)(C)SC2=S)cc1OC | 106% |
| COc1cc(C2C3=C(COC3=O)N(CCO)c3cc4c(cc32)OCO4)cc(OC)c1O (stereo not given) | 4.08% (active) |
| CCCCCCCCCCCCCCCC[N+]1(C)CCN(SN2CC[N+](C)(CCCCCCCCCCCCCCCC)CC2)CC1 | 0.773% (active) |
| CC/C=C\C/C=C\C[C@H](O)C/C=C1/C(=O)C=C[C@@H]1C/C=C\CCCC(=O)OC | -19.5% (active) |
| CC(C)Cc1ccc(C(C)C(=O)NCc2ccc(Cn3c(=O)sn(-c4ccc(Cl)cc4)c3=O)cc2)cc1 (stereo not given) | 95.8% |
| CCOc1cc(/C=N\NC(=O)C[N+](C)(C)C)ccc1O | 87.7% |
| COc1ccc(CC2c3cc(OC)c(OC)cc3CC[N+]2(C)CCC(=O)OCCCCCOC(=O)CC[N+]2(C)CCc3cc(OC)c(OC)cc3C2Cc2ccc(OC)c(OC)c2)cc1OC (stereo not given) | 82.9% |
| N#CSCC1CC(O)(c2ccccc2)CC(c2ccc(F)cc2)O1 (stereo not given) | -38.7% (active) |
| COc1cc(CN(c2ccc(Cl)cc2)C2OC(=O)c3ccccc32)cc(OC)c1OC (stereo not given) | 21.7% |
| CCCOCc1cn[nH]n1 | 105% |
| c1ccc2[nH]c(-c3cc(-c4ccc5c(c4)OCO5)n[nH]3)nc2c1 | 13.3% |
| NS(=O)(=O)c1cnccc1Sc1ccncc1S(N)(=O)=O | 82.5% |
| CCCCC(CC)COC(=O)C[N+](C)(C)CCOC(c1ccccc1)c1ccccc1 (stereo not given) | -56.7% (active) |
| Fc1ccc(Nc2ncnc3ccc(-c4cnc5[nH]ccc5c4)cc23)cc1Cl | -22.3% (active) |
| CCN(CC)CCN1C(=O)c2c(c(C)c3c(oc4cc(OC)ccc43)c2C)C1=O | 85.8% |
| O=S1(=O)N(CCNc2nccc(-c3c(-c4cccc(O)c4)nc4sccn34)n2)CCN1Cc1ccccc1 | 91.8% |
| Nc1c(C(=O)Nc2ccccc2F)sc2nc3c(cc12)CCCC3 | 15.5% |
